Source: PubChem BioAssay (NCATS)
Records with an inconclusive call do not appear. Unmarked numbers belong to inactive results. The source made the active and inactive calls. Calls come from the whole dose curve; as a rule, active = well fitted cell-killing curve with a large enough effect; inconclusive = small, poorly fitted or top-dose-only effect, or effect the other way; inactive = no such curve, though single readings can be large or run the other way.

experiment: Quantitative High-Throughput drug screen in 47 multiple myeloma cell lines against the NCATS MIPE library collection: OCIMY1_PLB cell viability assay (AID 1918979); settings: OCI-MY1 myeloma viability, CellTiter-Glo ATP, 48 h; series mostly up to 45.8 µM; viability: at the top concentration; note: nearly all actives have a fitted effect of over 35% in size
From the text: PI: Beverly A. Mock Ph.D.
Laboratory of Cancer Biology and Genetics,
Center for Cancer Research, National Cancer Institute,
National Institute of Health, Bethesda, Maryland
Drug resistance and disease progression are common in multiple myeloma (MM) patients, underscoring the need for new therapeutic combinations. […] We hypothesized that effective combinations would reduce MYC expression and enhance p16 activity. […] These preclinical data identify potentially useful drug combinations for evaluation in drug-resistant MM and reveal potential mechanisms of combined drug sensitivity.
Described herein is the primary MIPE qHTS used to cherrypick compounds. Validated compounds were then further tested for potential synergistic activiy.
[1] Peat TJ, Gaikwad SM, Dubois W, Gyabaah-Kessie N, Zhang S, Gorjifard S, Phyo Z, Andres M, Hughitt VK, Simpson RM, Miller MA, Girvin AT, Taylor A, Williams D, D'Antonio N, Zhang Y, Rajagopalan A, Flietner E, Wilson K, Zhang X, Shinn P, Klumpp-Thomas C, McKnight C, Itkin Z, Chen L, Kazandijian D, Zhang J, Michalowski AM, Simmons JK, Keats J, Thomas CJ, Mock BA. Drug combinations identified by high-throughput screening promote cell cycle transition and upregulate Smad pathways in myeloma. Cancer Lett. 2023 Aug 1;568:216284. doi: 10.1016/j.canlet.2023.216284. Epub 2023 Jun 24. PMID: 37356470; PMCID: PMC10408729.
SEQUENCE No. (e.g., 1, 2, 3, etc.); […] (e.g., Cells, Incubation, Reagent, etc.); VALUE and DESCRIPTION.
1; Cells; 5 uL; white, solid bottom 1536-well Greiner assay plate.
2; Compounds; 23 nL; Kalypsis pin tool (Wako USA) equipped with a 1536-well pin head to transfer to the assay plates.
3; Incubation; 48 hours; 37C incubation.
4; Reagent;5uL; CellTiter Glo (Promega).
5; Detector; 425V; Luminescence; Viewlux PerkinElmer.
NOTES (numbers refer to Sequence numbers above)
1. The cell-based screening methods employed in this study were like those previously published. Briefly, the corresponding myeloma cell lines were screened in 1,536-well plates with 500 cells, 5-uL per well for inhibition of cell viability (assessed by measuring ATP levels with CellTiterGlo).
2. NCATS MIPE 4.0 library of approved and investigational drugs were added using the Kalypsis pin tool. Wells treated with DMSO only for 100% viability and media only for 0% viability were used as controls.
3. The assay plates were covered and incubated for 48 hours in a 37C, 5% CO2 incubator with controlled humidity.
4. After 48 hours, CellTilter-GloTM luminescent substrate mix (Promega) reagent was added to the assay plate and plates we incubated for 5 min at room temperature.
5. Signal was measured as median relative luminescence units on a ViewLux (PerkinElmer) multiplate reader.
[1] Heske CM, Davis MI, Baumgart JT, Wilson K, Gormally MV, Chen L, Zhang X, Ceribelli M, Duveau DY, Guha R, Ferrer M, Arnaldez FI, Ji J, Tran HL, Zhang Y, Mendoza A, Helman LJ, Thomas CJ. Matrix Screen Identifies Synergistic Combination of PARP Inhibitors and Nicotinamide Phosphoribosyltransferase (NAMPT) Inhibitors in Ewing Sarcoma. Clin Cancer Res. 2017 Dec 1;23(23):7301-7311. doi: 10.1158/1078-0432.CCR-17-1121. Epub 2017 Sep 12. PMID: 28899971; PMCID: PMC6636827.
Potency is the fitted concentration of half-maximal effect.

SMILES | Potency | viability
CC(=O)Nc1ccc([C@H](C)C(=O)Nc2ncc(C(C)C)s2)cc1 | 5.9 µM (active) | 
COCCOC(=O)C1=C(C)NC2=C(C(=O)CC(c3ccccc3OC)C2)C1c1cccc(O)c1 (stereo not given) |  | 77.9%
C[N+]1(C)[C@@H]2CC(OC(=O)[C@H](CO)c3ccccc3)C[C@H]1[C@H]1O[C@@H]12 (stereo not given in full) |  | 109%
O=C1NC(=O)C(=Cc2ccc3c(c2)OC(F)(F)O3)S1 |  | 112%
COc1ccc(-c2cc(=O)c3c(O)cc(O)cc3o2)cc1O |  | 113%
O=C(Nc1cccc(Br)c1)c1cccc(S(=O)(=O)N2CCCCCC2)c1 | 14.8 µM (active) | 
C=C1C(=O)[C@@]23C(CC[C@@H]1[C@H]2O)[C@@]12CO[C@]3(O)[C@@H](O)[C@@H]1C(C)(C)CC[C@@H]2O (stereo not given in full) | 7.43 µM (active) | 
O=C(O)c1ccc(-c2c[nH]c3ncc(-c4ccccc4)cc23)cc1C1CCCC1 |  | 107%
Clc1ccc(C(c2ccc(Cl)cc2)n2cc[n+](CC(OCc3ccc(Cl)cc3Cl)c3ccc(Cl)cc3Cl)c2)cc1 (stereo not given) | 18.7 µM (active) | 
C[C@H]1[C@H](NC(=O)C(=NOC(C)(C)C(=O)O)c2csc(N)n2)C(=O)N1S(=O)(=O)O |  | 111%
O=c1c(-c2ccc(O)cc2)coc2cc(O[C@@H]3O[C@H](CO)[C@H](O)[C@H](O)[C@H]3O)ccc12 |  | 108%
O=C(CCCCCCC(=O)Nc1ccccc1)NO | 5.9 µM (active) | 
COc1cc(N2CCC(N3CCN(C)CC3)CC2)ccc1Nc1ncc(Cl)c(Nc2ccccc2S(=O)(=O)C(C)C)n1 |  | 54%
CC1(C)O[C@H]2C[C@@H]3[C@H]4CCC5=CC(=O)C=C[C@]5(C)[C@@]4(F)[C@@H](O)C[C@]3(C)[C@]2(C(=O)CO)O1 |  | 122%
O=C(NC1CCOCC1)c1ccc(-c2cc(-c3cn[nH]c3-c3ccccn3)ccn2)cc1 |  | 113%
O=C1NC(=O)C(=Cc2cccc(C(F)(F)F)c2)S1 |  | 99.9%
COc1ccc2cccc(CCNC(C)=O)c2c1 |  | 114%
CCC(=O)O[C@]1(C(=O)CO)CC[C@H]2[C@@H]3CCC4=CC(=O)CC[C@]4(C)[C@@H]3CC[C@@]21C |  | 108%
c1cc(-c2sc(-c3ccncc3)c(-c3ccncc3)c2-c2ccncc2)ccn1 |  | 114%
O=C(O)CCC1CCC(c2cc(F)ccc2F)(S(=O)(=O)c2ccc(Cl)cc2)CC1 (stereo not given) |  | 116%

SMILES | Potency | viability
NC(CO)(CO)CCc1ccc(Sc2cccc(OCc3ccccc3)c2)cc1Cl | 26.4 µM (active) | 
COc1ccc(Cc2nccc3cc(OC)c(OC)cc23)cc1OC | 18.7 µM (active) | 
CC#CCn1c(N2CCC[C@@H](N)C2)nc2c1c(=O)n(Cc1nc(C)c3ccccc3n1)c(=O)n2C |  | 100%
CC1(C)S[C@H]2[C@H](NC(=O)[C@@H](N)c3ccc(O)cc3)C(=O)N2[C@@H]1C(=O)O |  | 94.2%
O=C1C[C@@H](c2ccc(O)cc2)Oc2cc(O)cc(O)c21 |  | 98.3%
CC(C)(C)C(=O)Oc1ccc2c(c1)nc(NC(=O)c1cccc([N+](=O)[O-])c1)n2CCCO |  | 86.9%
CS(=O)(=O)N(Cc1ccco1)CC(O)Cn1c2ccccc2c2ccccc21 (stereo not given) |  | 108%
Nc1ncnc2ccccc12 |  | 107%
CC(C)C(C)C=CC(C)C1CCC2C3=CC=C4CC(O)CCC4(C)C3CCC21C (stereo not given) |  | 129%
O=C(O)c1cc(O)c2c(c1)C(=O)c1cccc(O)c1C2=O |  | 92.9% [at 92.2 µM]
CCc1ccc(C=C2SC(=S)NC2=O)cc1 |  | 107%
CC(C)(C)NC(=O)Nc1cccc(Nc2ncc(F)c(NC(C)(C)CO)n2)c1 |  | 105%
CCn1c(C(=O)N(C2CC2)C2CC2)cc2c3c(ncn3C)c(Nc3cc(C)n(C)n3)nc21 |  | 113%
COc1ccc(-c2coc3cc(O)ccc3c2=O)cc1 |  | 107%
O=c1cc(-c2cccc3c2Sc2ccccc2S3)oc(N2CCOCC2)c1 |  | 75.6%
Cc1c[nH]c(C=C2C(=O)Nc3ccccc32)c1CCC(=O)O |  | 81.1%
CN(C)Cc1cccc(N=C(c2ccccc2)c2c(O)[nH]c3cc(C(=O)N(C)C)ccc23)c1 |  | 120%
COc1ccc(-c2oc3c(CC=C(C)C)c(OC4O[C@H](CO)[C@@H](O)[C@H](O)[C@@H]4O)cc(O)c3c(=O)c2OC2O[C@@H](C)[C@H](O)[C@@H](O)[C@@H]2O)cc1 (stereo not given in full) | 23.5 µM (active) | 
COC1CCC(N(C(=O)C2CCC(C)CC2)c2cc(C3=CCCCC3)sc2C(=O)O)CC1 (stereo not given) |  | 116%
CC1(C)Cc2c(sc(NC(=S)NC(=O)c3ccccc3)c2C(=O)O)CO1 |  | 85.8%
